For eight compounds, growth results are on record in PubChem BioAssay (NCI).

Among the test systems are NCI-H23 lung; NCI-H226 lung; NCI-H322M lung; HOP-62 NSCLC; NCI-H460 lung; NCI-H522 lung; A549/ATCC NSCLC; 786-0 renal; COLO 205 colon; DU-145 prostate; K-562 leukemia; MALME-3M melanoma; MDA-MB-231 breast; RXF 393 renal; SF-268 CNS; SF-295 CNS; SF-539 CNS; UACC-257 melanoma; M14 melanoma; HCT-15 colon.
Common to all, as to assay: NCI-60 one-dose screen, 48 h (100 = growth as untreated, 0 = no growth, -100 = all killed)
What all share (details): 10 µM unless noted

Compounds without any hit were thinned out: in the full panel of roughly 83,000, 20% have a hit.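 The endpoint reported here, percent growth, reads 100 for growth as untreated, 0 for no net growth and -100 for all cells dead.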 A number with no mark means an inactive call. The source made the active and inactive calls. Rule for the calls: active = growth percent below 10; inactive = the rest.

For `O=C1Nc2ccccc2C12Nc1cc(Cl)ccc1S2` (centres undefined), the growth in the experiment with NCI-H23 lung is 78.4%; in the experiment with NCI-H226 lung it was 90.8%; in the experiment on NCI-H322M lung, 87.1%; in the experiment with HOP-62 NSCLC, 98.4%; in the experiment on NCI-H460 lung, 87.5%; with NCI-H522 lung, 82.6%. In addition, the growth in the experiment on A549/ATCC NSCLC was 98.7%; with 786-0 renal, 98.4%; with COLO 205 colon, 98.3%; in the experiment on DU-145 prostate, 85.9%; in the experiment with K-562 leukemia it was 39.7%; with MALME-3M melanoma, 81.8%. Further, the growth in the experiment on MDA-MB-231 breast is 85.4%; in the experiment with RXF 393 renal it was 121%; in the experiment on SF-268 CNS it was 87.8%; in the experiment on SF-295 CNS, 78.8%; in the experiment with SF-539 CNS, 86.5%; in the experiment on UACC-257 melanoma, 138%. Moreover, the growth in the experiment on M14 melanoma was 91.6%.

On to `COc1cc2c(c(OC)c1OC)CCc1cnoc1-2`, for which the growth with NCI-H23 lung was 104%; in the experiment with NCI-H226 lung it was 102%; in the experiment with NCI-H322M lung it was 107%; in the experiment with HOP-62 NSCLC, 156%; in the experiment on NCI-H460 lung, 106%; with NCI-H522 lung, 102%. Also, the growth is 103% with A549/ATCC NSCLC; 155% in the experiment with 786-0 renal; 134% with COLO 205 colon; 116% in the experiment with DU-145 prostate; 99.8% with K-562 leukemia; 100% in the experiment with MALME-3M melanoma. For the same compound, the growth with MDA-MB-231 breast is 107%; with RXF 393 renal, 121%; in the experiment with SF-268 CNS, 109%; with SF-295 CNS, 108%; in the experiment on SF-539 CNS it was 100%; in the experiment with UACC-257 melanoma, 103%. For the same compound, the growth was 122% in the experiment with M14 melanoma and 102% with HCT-15 colon.

Consider `Clc1ccc([C@@H]2C[C@@H]3Cc4cc(Br)c5ccccc5c4N2O3)c(Cl)c1`, for which the growth in the experiment on NCI-H23 lung is 78.6%; in the experiment with NCI-H226 lung, 95.7%; with NCI-H322M lung, 90.7%; in the experiment with HOP-62 NSCLC it was 87.2%; in the experiment on NCI-H460 lung, 93.3%; in the experiment with NCI-H522 lung it was 43.8%. Also, the growth with A549/ATCC NSCLC was 70.8%; in the experiment on 786-0 renal, 95%; in the experiment on COLO 205 colon, 98.4%; with DU-145 prostate it was 93.3%; with K-562 leukemia it was 23.8%; in the experiment with MALME-3M melanoma it was 61.7%. Also, the growth in the experiment on MDA-MB-231 breast is 89.1%; with RXF 393 renal it was 88.9%; in the experiment on SF-268 CNS, 85.8%; with SF-295 CNS it was 65.5%; in the experiment on SF-539 CNS it was 91.4%; in the experiment on UACC-257 melanoma, 66.1%. In addition, the growth in the experiment on M14 melanoma was 75.6%.

Take `COC(=O)CCC1=C(C)/C(=C/c2[nH]c(-c3ccc[nH]3)cc2OC)N=C1C`: the growth in the experiment with NCI-H23 lung was 8.11% (active); in the experiment with NCI-H226 lung, 23.9%; in the experiment with NCI-H322M lung, 26.6%; with HOP-62 NSCLC it was 3.57% (active); in the experiment with NCI-H460 lung, 6.04% (active); in the experiment with NCI-H522 lung it was -66.9% (active). Further, the growth in the experiment on A549/ATCC NSCLC is 13%; in the experiment on 786-0 renal, 13.1%; with COLO 205 colon, 12.1%; in the experiment on DU-145 prostate it was 14.2%; in the experiment on K-562 leukemia, -16.4% (active); in the experiment on MALME-3M melanoma, -38.1% (active). Also, the growth in the experiment with MDA-MB-231 breast was -17% (active); in the experiment on RXF 393 renal, 24.1%; in the experiment on SF-268 CNS, 21.9%; in the experiment with SF-295 CNS it was -30% (active); in the experiment on SF-539 CNS, 18.7%; in the experiment on UACC-257 melanoma it was -16.4% (active). For the same compound, in the experiment on M14 melanoma, the growth was 4.36% (active).

Regarding `Clc1nc(Cl)c2ncn(-c3ccccc3)c2n1`, the growth is 99.9% in the experiment on NCI-H23 lung; 93.4% with NCI-H226 lung; 76.8% with NCI-H322M lung; 99.4% in the experiment on HOP-62 NSCLC; 89.2% in the experiment with NCI-H460 lung; -68.9% (active) in the experiment on NCI-H522 lung. Moreover, the growth was 95.3% with A549/ATCC NSCLC; 88.5% in the experiment with 786-0 renal; 80.9% in the experiment on COLO 205 colon; 36.7% in the experiment with DU-145 prostate; 36.2% with K-562 leukemia; 48.4% in the experiment on MALME-3M melanoma. The growth is 63.1% in the experiment with MDA-MB-231 breast; 56.1% with RXF 393 renal; 68.8% with SF-268 CNS; 106% with SF-295 CNS; 85.2% in the experiment on SF-539 CNS; 67% with UACC-257 melanoma. The growth in the experiment on M14 melanoma was 35.6%.

On to `Cc1ccc2c(c1)C(=O)/C(=C/c1ncc([N+](=O)[O-])n1C)O2`, for which the growth is -2.65% (active) in the experiment on NCI-H23 lung; 65.7% in the experiment with NCI-H226 lung; 75.6% with NCI-H322M lung; 61.2% with HOP-62 NSCLC; -38% (active) in the experiment on NCI-H460 lung; -64.1% (active) in the experiment on NCI-H522 lung. Further, the growth is 6.86% (active) in the experiment with A549/ATCC NSCLC; 2.46% (active) in the experiment on 786-0 renal; -74.8% (active) in the experiment with COLO 205 colon; -25.9% (active) with DU-145 prostate; 0.705% (active) with K-562 leukemia; -46.7% (active) in the experiment with MALME-3M melanoma. Moreover, the growth was -40.1% (active) with MDA-MB-231 breast; -57.7% (active) in the experiment with RXF 393 renal; -31.9% (active) in the experiment with SF-268 CNS; 18% with SF-295 CNS; 39.1% in the experiment on SF-539 CNS; -34.6% (active) in the experiment with UACC-257 melanoma. Further, in the experiment with M14 melanoma, the growth was -55.8% (active).

On to `Cc1ccc(C(O)C2=CC(=O)c3ccccc3C2=O)cc1` (centres undefined), for which the growth in the experiment on NCI-H23 lung was 89.2%; in the experiment on NCI-H226 lung it was 94.9%; in the experiment with NCI-H322M lung, 99.3%; in the experiment with HOP-62 NSCLC it was 104%; with NCI-H460 lung it was 98.4%; in the experiment with NCI-H522 lung, 95.7%. The growth in the experiment with A549/ATCC NSCLC was 102%; in the experiment with 786-0 renal, 110%; in the experiment with COLO 205 colon, 107%; with DU-145 prostate, 111%; in the experiment on K-562 leukemia it was 112%; in the experiment with MALME-3M melanoma, 107%. For the same compound, the growth in the experiment on MDA-MB-231 breast was 71.1%; in the experiment with RXF 393 renal it was 109%; in the experiment on SF-268 CNS, 107%; in the experiment with SF-295 CNS it was 97.6%; in the experiment on SF-539 CNS it was 95.3%; in the experiment on UACC-257 melanoma it was 102%. In addition, the growth in the experiment on M14 melanoma was 95.7%.

Regarding `O=C(O)c1ccc(NC(=O)c2ccc(Nc3ccnc(C(F)(F)F)c3)cc2)cc1`, the growth in the experiment on NCI-H23 lung was 98.4%; with NCI-H226 lung, 100%; in the experiment on NCI-H322M lung, 121%; in the experiment with HOP-62 NSCLC it was 103%; in the experiment with NCI-H460 lung, 113%; with NCI-H522 lung it was 103%. In addition, the growth in the experiment with A549/ATCC NSCLC was 103%; with 786-0 renal, 103%; with COLO 205 colon, 101%; in the experiment on DU-145 prostate, 106%; with K-562 leukemia, 94.1%; with MALME-3M melanoma, 103%. In addition, the growth in the experiment on MDA-MB-231 breast is 109%; with RXF 393 renal, 97.9%; in the experiment on SF-268 CNS it was 98%; in the experiment on SF-295 CNS it was 108%; with SF-539 CNS, 104%; in the experiment on UACC-257 melanoma, 99.6%. The growth with M14 melanoma was 107%; in the experiment on HCT-15 colon it was 92.1%.
